The list shows a part of the results. Activity calls are given as the source filed them.
How the values were obtained:
[1] = biological target: Inward rectifier potassium channel 2 (Mus musculus) (UniProt P35561); assay: inhibition of Kir2.1 inward rectifier potassium flux – cell-based, FluxOR thallium flux, duplicate, confirmation (AID 2032;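 active = Primary-screen hit whose thallium flux fell at least 3 control SD below untreated wells in both duplicates, with normal baseline fluorescence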); settings: Kir2.1-expressing cells, FluxOR thallium flux fluorescence, at 10 µM; active compounds read low
Chain of Inward rectifier potassium channel 2 (Mus musculus) (P35561 whole entry, looked up): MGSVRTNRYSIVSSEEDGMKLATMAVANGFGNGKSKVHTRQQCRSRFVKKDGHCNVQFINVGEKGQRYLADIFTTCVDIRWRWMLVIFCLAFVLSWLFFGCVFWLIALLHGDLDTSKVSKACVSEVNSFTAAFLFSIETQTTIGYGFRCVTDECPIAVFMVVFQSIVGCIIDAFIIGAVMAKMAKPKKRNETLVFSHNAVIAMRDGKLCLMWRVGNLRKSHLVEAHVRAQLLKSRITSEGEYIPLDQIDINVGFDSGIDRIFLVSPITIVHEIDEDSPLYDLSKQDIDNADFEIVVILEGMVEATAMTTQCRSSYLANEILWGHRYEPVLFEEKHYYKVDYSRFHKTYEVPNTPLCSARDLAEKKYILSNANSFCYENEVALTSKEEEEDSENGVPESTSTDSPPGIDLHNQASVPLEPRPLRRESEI

[2] = parental HEK293 cell activity, no Kir2.1 – FluxOR thallium flux, duplicate, single concentration, counter-screen for Kir2.1 inhibitor project, confirmation (AID 2105); settings: parental HEK293 cells, FluxOR thallium flux fluorescence, at 10 µM; 0% = unstimulated blank wells;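 as to FluxOR signal as % of negative control (100 = no effect): percent is based on the flux ratio of peak minus minimum fluorescence over baseline F0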
[3] = parental CHO-K1 cell activation, no KCNQ2 – FluxOR thallium flux, duplicate, counter-screen for KCNQ2 potentiator project, confirmation (AID 2282;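 active = signal rise of at least 3 SD above the untreated control mean, in both duplicate wells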;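 also: counter screen of KCNQ2 potentiator hits so any rise reflects channel-independent effects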); settings: parental CHO-K1 cells, FluxOR thallium flux fluorescence; at 10 µM; active compounds read high; zero = vehicle mean+3SD, 100% = vehicle-minus-blank window
[4] = biological target: Potassium voltage-gated channel subfamily KQT member 1 (Homo sapiens) (UniProt P51787); assay: KCNQ1 activation in stable CHO cells – cell-based, FluxOR thallium flux, selectivity assay for KCNQ2 potentiator project, confirmation (AID 2283;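 active = fluorescence ratio rise of at least 3 SD of vehicle wells above their mean, in both replicate wells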;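 also: 0% = vehicle mean plus 3 SD and 100% = vehicle minus unstimulated blank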); settings: FluxOR thallium flux fluorescence, at 10 µM, active compounds read high, beyond 3SD, as % of vehicle-control signal
Chain of Potassium voltage-gated channel subfamily KQT member 1 (Homo sapiens) (P51787 whole entry, looked up): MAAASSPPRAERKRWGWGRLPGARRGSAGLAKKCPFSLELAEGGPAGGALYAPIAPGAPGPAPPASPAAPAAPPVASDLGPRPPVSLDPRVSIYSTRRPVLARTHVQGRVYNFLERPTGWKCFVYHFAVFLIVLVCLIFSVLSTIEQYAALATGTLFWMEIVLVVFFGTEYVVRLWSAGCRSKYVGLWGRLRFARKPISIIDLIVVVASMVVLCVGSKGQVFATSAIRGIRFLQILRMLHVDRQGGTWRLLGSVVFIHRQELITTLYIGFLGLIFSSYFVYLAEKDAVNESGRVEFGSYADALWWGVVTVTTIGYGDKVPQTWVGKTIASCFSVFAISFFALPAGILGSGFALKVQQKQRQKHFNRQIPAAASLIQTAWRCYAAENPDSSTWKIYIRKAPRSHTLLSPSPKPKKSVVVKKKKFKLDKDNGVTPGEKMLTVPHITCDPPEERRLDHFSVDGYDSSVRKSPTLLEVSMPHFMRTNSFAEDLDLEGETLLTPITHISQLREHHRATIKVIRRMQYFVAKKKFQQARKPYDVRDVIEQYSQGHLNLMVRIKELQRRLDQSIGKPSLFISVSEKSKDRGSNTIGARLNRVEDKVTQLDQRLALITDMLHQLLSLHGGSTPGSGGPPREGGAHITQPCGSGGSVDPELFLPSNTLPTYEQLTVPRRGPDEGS

[5] = biological target: Potassium voltage-gated channel subfamily KQT member 2 (Rattus norvegicus) (UniProt O88943); assay: KCNQ2 potassium channel activity enhancers – cell-based, CHO, FluxOR thallium flux, duplicate, confirmation (AID 2287;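 active = fluorescence ratio rising 3 SD or more over the vehicle control mean in both replicates, plus primary screen hit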;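 also: peak minus minimum thallium fluorescence divided by baseline after K/Tl stimulus; 0% = vehicle mean plus 3 SD and 100% = vehicle minus unstimulated blank difference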); settings: CHO-KCNQ2 cells, FluxOR thallium flux fluorescence; at 10 µM; active compounds read high
[6] = biological target: Inward rectifier potassium channel 2 (Mus musculus) (UniProt P35561); assay: PubChem AID 2345; settings: HEK293 Kir2.1, FluxOR thallium flux fluorescence; at 10 µM; active compounds read high;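 also: 0% = vehicle mean plus 3 SD and 100% = vehicle minus no-stimulus blank window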
[7] = biological target: Potassium voltage-gated channel subfamily KQT member 2 (Rattus norvegicus) (UniProt O88943); assay: W236L mutant KCNQ2 current enhancers – cell-based, rat KCNQ2 W236L, CHO, automated patch clamp, mechanism study for KCNQ2 potentiator project (AID 2558;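 active = current increase at least 3 SD of the untreated controls above them in both duplicate recordings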); settings: at 25 µM
[8] = biological target: Potassium voltage-gated channel subfamily KQT member 1 (Homo sapiens) (UniProt P51787); assay: blockers of human KCNQ1 channel – cell-based, Tl flux, duplicate, confirmation (AID 588353;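 active = primary screen active, with duplicate mean exceeding buffer control mean plus 3 SD of buffer wells, cut at about 28% in these data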;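 also: 0% = buffer control ratio and 100% = XE991 inhibitor control ratio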); settings: KCNQ1 cell line, FluxOR thallium flux fluorescence; at 10 µM; active compounds read high
[9] = nonspecific activity in CHO-K1 cells without KCNQ1 – parental CHO cells, Tl flux, counter-screen for KCNQ1 inhibitor project (AID 588366;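 active = mean of duplicate thallium-flux fluorescence ratios in parental host cells more than 5 SD below the buffer control mean, cut at about 0.38 in these data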;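 also: ratio is peak minus minimum fluorescence divided by baseline fluorescence; actives read low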); settings: parental CHO-K1, FluxOR thallium flux fluorescence ratio; at 10 µM; active compounds read low; zero means no signal rise above baseline
[10] = biological target: Potassium voltage-gated channel subfamily KQT member 1 (Homo sapiens) (UniProt P51787); assay: block of human KCNQ1 potassium current – cell-based, automated electrophysiology, orthogonal assay, confirmation (AID 624120;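 active = KCNQ1 current drop exceeding 3 SD of negative control wells, seen in both duplicate runs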); settings: KCNQ1-CHO cells, automated patch clamp current; at 10 µM
[11] = biological target: Potassium voltage-gated channel subfamily KQT member 2 (Rattus norvegicus) (UniProt O88943); assay: block of rat KCNQ2 potassium channel – cell-based, selectivity assay for KCNQ1 inhibitor project (AID 651746;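 active = mean percent inhibition of the KCNQ2 thallium signal more than 5 SD above the buffer-only control wells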;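 as to inhibition: 0% = buffer control wells and 100% = XE-991 inhibitor control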); settings: KCNQ2 cells, FluxOR thallium flux fluorescence, at 10 µM; active compounds read high
[12] = biological target: Potassium voltage-gated channel subfamily E member 1 (Homo sapiens) + Potassium voltage-gated channel subfamily KQT member 1 (Homo sapiens) (UniProt P15382+P51787); assay: block of human IKs channel complex – CHO-K1 cells, thallium flux, FluxOR, selectivity assay for KCNQ1 inhibitor project (AID 652147;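 active = mean percent inhibition of duplicate wells above the buffer-only control mean plus 3 SD of those controls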); settings: KCNQ1/KCNE1 cells, FluxOR thallium flux fluorescence; at 10 µM
Chain of Potassium voltage-gated channel subfamily E member 1 (Homo sapiens) + Potassium voltage-gated channel subfamily KQT member 1 (Homo sapiens) (P51787 whole entry, looked up): as the sequence (P51787 whole entry, looked up) above

[13] = nonspecific flux increase, KCNQ1-free cells – parental CHO cells, counter-screen for KCNQ1 potentiator project (AID 493006;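 active = duplicate-averaged activation above buffer control mean plus 5 SD of those controls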;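 as to activation: fluorescence ratio of max minus min over baseline after K+ and Tl+ depolarization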); settings: parental CHO-K1 cells, FluxOR thallium flux, at 10 µM; active compounds read high
[14] = biological target: Potassium voltage-gated channel subfamily KQT member 1 (Homo sapiens) (UniProt P51787); assay: enhancement of KCNQ1 channel thallium flux – FluxOR thallium flux, CHO cells, duplicates, confirmation (AID 493007;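 active = potentiation averaged over duplicate wells exceeding buffer-only control mean by more than 3 SD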;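 as to outcome: cells depolarized by a potassium plus thallium sulfate stimulus after compound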;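 as to potentiation: 0% = buffer-only wells and 100% = R-L3 activator control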); settings: KCNQ1 cell line, FluxOR thallium flux fluorescence, at 10 µM; active compounds read high, % of reference activator effect, buffer zero
[15] = biological target: Potassium voltage-gated channel subfamily KQT member 2 (Rattus norvegicus) (UniProt O88943); assay: KCNQ2 thallium flux enhancement – KCNQ2-CHO-K1 cells, selectivity assay for KCNQ1 potentiator project (AID 493009;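 active = mean duplicate potentiation above the buffer control mean plus 5 SD of buffer wells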;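 also: assay conditions were tuned for KCNQ1 rather than KCNQ2 modulators; signal is max minus min fluorescence divided by baseline after thallium stimulus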); settings: FluxOR thallium flux fluorescence, at 10 µM; active compounds read high, scaled: buffer 0, activator control 100
[16] = biological target: Potassium voltage-gated channel subfamily KQT member 1 (Homo sapiens) (UniProt P51787); assay: KCNQ1 activators by electrophysiology – IonWorks patch clamp, KCNQ1-CHO cells, orthogonal assay for KCNQ1 potentiator project, confirmation (AID 493184;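 active = current rise at least 3 SD above the untreated control mean in each of two repeat wells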); settings: automated patch clamp current, at 10 µM; active compounds read high
[17] = biological target: Short transient receptor potential channel 4 (Mus musculus) (UniProt Q9QUQ5); assay: DAMGO-gated TRPC4 membrane potential modulation – cell-based, second specificity screen, HEK293 TRPC4/mu-opioid, selectivity assay for TRPC6 inhibitor project, confirmation (AID 2776;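 active = compounds whose fluorescence signal differed from control wells by over 3 SD, either direction, in both duplicate plates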); settings: HEK293 TRPC4/MOR, membrane potential dye fluorescence, at 10 µM, channel activated by saturating DAMGO dose; active compounds read high
Chain of Short transient receptor potential channel 4 (Mus musculus) (Q9QUQ5 whole entry, looked up): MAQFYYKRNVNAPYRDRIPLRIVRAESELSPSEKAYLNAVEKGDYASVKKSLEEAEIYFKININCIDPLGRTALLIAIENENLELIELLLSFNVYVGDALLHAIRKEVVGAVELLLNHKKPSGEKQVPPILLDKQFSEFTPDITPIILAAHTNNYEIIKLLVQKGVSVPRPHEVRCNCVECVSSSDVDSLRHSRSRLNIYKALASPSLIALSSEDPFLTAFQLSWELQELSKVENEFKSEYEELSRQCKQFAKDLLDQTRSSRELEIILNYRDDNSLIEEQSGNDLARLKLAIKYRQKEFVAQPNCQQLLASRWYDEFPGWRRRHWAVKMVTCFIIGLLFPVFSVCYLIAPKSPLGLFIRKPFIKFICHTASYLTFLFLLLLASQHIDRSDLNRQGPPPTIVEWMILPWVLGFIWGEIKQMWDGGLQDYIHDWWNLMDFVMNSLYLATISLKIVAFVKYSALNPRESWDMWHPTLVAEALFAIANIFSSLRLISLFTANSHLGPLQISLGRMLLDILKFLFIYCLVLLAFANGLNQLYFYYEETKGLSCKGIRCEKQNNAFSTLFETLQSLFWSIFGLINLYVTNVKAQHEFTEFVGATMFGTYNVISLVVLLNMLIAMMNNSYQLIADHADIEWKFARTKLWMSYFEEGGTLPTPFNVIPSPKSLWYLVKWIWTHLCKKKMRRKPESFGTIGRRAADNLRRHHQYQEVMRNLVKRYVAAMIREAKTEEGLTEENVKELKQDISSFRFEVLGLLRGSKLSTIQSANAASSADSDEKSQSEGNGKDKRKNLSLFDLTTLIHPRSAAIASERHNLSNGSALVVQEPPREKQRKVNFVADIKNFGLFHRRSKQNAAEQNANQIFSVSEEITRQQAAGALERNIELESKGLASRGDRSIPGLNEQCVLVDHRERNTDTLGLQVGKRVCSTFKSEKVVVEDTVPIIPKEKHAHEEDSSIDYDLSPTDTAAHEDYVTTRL

[18] = test system: transient receptor potential cation channel C4 (TRPC4), mouse; assay: membrane potential change in TRPC4 cells – cell-based, HEK293 TRPC4/mu-opioid, membrane potential dye, selectivity assay for TRPC6 inhibitor project, confirmation (AID 2777;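 active = rise or fall in signal beyond 3 SD of buffer-only wells in both replicate plates, either sign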;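 also: integrated kinetic ratio of fluorescence range over baseline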); settings: membrane potential fluorescence, at 10 µM
[19] = parental HEK293 depolarization signal interference – cell-based, second counter screen, counter-screen for TRPC6 inhibitor project, confirmation (AID 2779;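 active = membrane potential signal moving either way by over 3 SD of the maximum-effect control, in both duplicate plates, meaning non-specific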); settings: parental HEK293 membrane potential dye fluorescence; at 10 µM; maximal acetylcholine challenge after compound addition
[20] = nonspecific voltage dye signal in HEK293 – cell-based, parental HEK293, counter-screen for TRPC6 inhibitor project, confirmation (AID 2780;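 active = membrane potential signal shifting up or down by more than 3 SD of buffer-only wells, on both duplicate plates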;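 also: plate controls were buffer EC0 wells for no effect and acetylcholine ECmax wells for full effect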); settings: parental HEK293 membrane potential dye fluorescence; at 10 µM
[21] = biological target: Short transient receptor potential channel 6 (Mus musculus) (UniProt Q61143); assay: blockers of TRPC6 cation channel activity – HEK293 cells, membrane potential dye, duplicate, confirmation (AID 488960;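 active = fluorescence ratio falls more than 5 SD below the full-stimulation control mean, in both duplicate runs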); settings: ACh-evoked depolarization, at 10 µM; active compounds read high
Chain of Short transient receptor potential channel 6 (Mus musculus) (Q61143 whole entry, looked up): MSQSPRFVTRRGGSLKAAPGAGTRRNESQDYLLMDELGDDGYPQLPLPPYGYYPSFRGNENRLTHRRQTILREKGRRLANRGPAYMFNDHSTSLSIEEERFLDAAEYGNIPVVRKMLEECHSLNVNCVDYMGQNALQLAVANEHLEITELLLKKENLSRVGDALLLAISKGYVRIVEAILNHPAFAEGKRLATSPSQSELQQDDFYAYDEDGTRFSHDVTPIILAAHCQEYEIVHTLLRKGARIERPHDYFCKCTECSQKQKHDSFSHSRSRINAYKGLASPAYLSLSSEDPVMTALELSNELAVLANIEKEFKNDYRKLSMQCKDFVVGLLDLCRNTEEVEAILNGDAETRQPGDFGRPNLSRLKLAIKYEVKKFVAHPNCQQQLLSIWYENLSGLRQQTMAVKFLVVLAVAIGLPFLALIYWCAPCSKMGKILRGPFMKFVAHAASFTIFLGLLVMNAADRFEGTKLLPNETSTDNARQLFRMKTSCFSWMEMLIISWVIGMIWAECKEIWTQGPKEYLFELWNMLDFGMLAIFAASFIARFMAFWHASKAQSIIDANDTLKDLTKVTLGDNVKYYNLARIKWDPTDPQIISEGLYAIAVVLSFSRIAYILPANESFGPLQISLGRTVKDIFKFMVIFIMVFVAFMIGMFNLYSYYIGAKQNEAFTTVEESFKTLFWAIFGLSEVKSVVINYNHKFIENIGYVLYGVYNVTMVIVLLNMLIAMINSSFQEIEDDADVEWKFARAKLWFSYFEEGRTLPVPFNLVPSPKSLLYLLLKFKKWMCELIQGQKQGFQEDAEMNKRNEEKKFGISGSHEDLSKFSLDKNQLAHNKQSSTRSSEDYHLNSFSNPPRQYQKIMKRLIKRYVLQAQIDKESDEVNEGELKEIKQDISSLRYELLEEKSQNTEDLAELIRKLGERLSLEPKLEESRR

[22] = biological target: Short transient receptor potential channel 6 (Mus musculus) (UniProt Q61143); assay: mouse TRPC6 channel activators, confirmation, HEK293 cells, membrane potential dye, duplicate (AID 488961;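 active = ratio signal rise beyond 5 SD above unstimulated control wells' mean, seen in both duplicate runs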); settings: HEK293-TRPC6 membrane potential dye fluorescence, FDSS, at 10 µM; active compounds read high

S=C(NCc1ccc(Cl)cc1)NC12CC3CC(CC(C3)C1)C2
active: activity increase over 3SD of controls [3] 46.3% | potentiation, less the hit threshold [5] 9% | inhibition [8] 143% | outcome [10]
inactive: outcome [1] | outcome [2] | activation over 3SD threshold [4] -0.2% | activity over 3SD threshold [6] -9.25% | outcome [7] | fluorescence ratio (Tl flux) [9] 0.521 | outcome [11] | outcome [12]

CSc1nnc(NC(=O)c2nc(S(=O)(=O)Cc3ccc(C)cc3)ncc2Cl)s1
active: potentiation, less the hit threshold [5] 67.6% | current increase over 3SD of negative controls (%), active compounds read high [7] 23.1%
inactive: outcome [1] | outcome [2] | activity increase over 3SD of controls [3] -8.9% | activation over 3SD threshold [4] -21.2% | activity over 3SD threshold [6] -50.4%

CCn1c(=S)[nH]c2sc3c(c2c1=O)CCCCC3
active: FluxOR signal as % of negative control (100 = no effect) [2] 402% | potentiation, less the hit threshold [5] 43.5% | activation [13] 516% | potentiation [14] 258% | potentiation [15] 530%
inactive: outcome [1] | activity increase over 3SD of controls [3] -14.2% | activation over 3SD threshold [4] -21.6% | activity over 3SD threshold [6] -16.8% | outcome [7] | outcome [16]

Cc1[nH]n(-c2cccc(Cl)c2)c(=O)c1/C=N/n1c(C)nc2ccccc2c1=O
inactive: outcome [1] | activation over 3SD threshold [4] -26.8% | activity over 3SD threshold [6] -35.9% | outcome [7]
active: FluxOR signal as % of negative control (100 = no effect) [2] 145% | activity increase over 3SD of controls [3] 36% | potentiation, less the hit threshold [5] 1.8%

Cc1cccc(NC(=S)NC(=O)c2ccc(Br)o2)c1
active: FluxOR signal as % of negative control (100 = no effect) [2] 170% | potentiation, less the hit threshold [5] 35.5% | activation [13] 204% | potentiation [14] 72% | potentiation [15] 272%
inactive: outcome [1] | activity increase over 3SD of controls [3] -7% | activation over 3SD threshold [4] -15.7% | activity over 3SD threshold [6] -35.5% | outcome [7] | outcome [16]

CCOC(=O)c1sc(=S)n2c1[nH]c(=O)c1ccc(C(=O)OC)cc12
active: FluxOR signal as % of negative control (100 = no effect) [2] 174% | activation over 3SD threshold [4] 4.8% | potentiation, less the hit threshold [5] 26.7% | activation [13] 383% | potentiation [14] 108% | potentiation [15] 351%
inactive: outcome [1] | activity increase over 3SD of controls [3] -16.8% | activity over 3SD threshold [6] -43.9% | outcome [7] | outcome [16]

FC(F)(F)c1cccc(NC(=S)Nc2cccc(Cl)c2)c1
active: inhibition [8] 112%
inactive: outcome [1] | outcome [2] | activity increase over 3SD of controls [3] -22.1% | activation over 3SD threshold [4] -10.3% | potentiation, less the hit threshold [5] -4.8% | activity over 3SD threshold [6] -40.2% | outcome [7] | fluorescence ratio (Tl flux) [9] 0.527 | outcome [10] | outcome [11] | outcome [12]

Cc1ccc(CS(=O)(=O)c2ncc(Cl)c(C(=O)Nc3nnc(C)s3)n2)cc1
inactive: potentiation, less the hit threshold [5] -85.4% | activity over 3SD threshold [6] -51.4%
active: activity increase over 3SD of controls [3] 30.6% | activation over 3SD threshold [4] 79.7% | current increase over 3SD of negative controls (%), active compounds read high [7] 48.4%

CCN(CC(=O)NC(=O)NCc1ccccc1)Cc1nc2ccccc2c(=O)[nH]1
inactive: outcome [1] | outcome [2] | activity increase over 3SD of controls [3] -2.8% | activation over 3SD threshold [4] -14.6% | potentiation, less the hit threshold [5] -3% | activity over 3SD threshold [6] -39% | outcome [7]

CCC1(C)Cc2c(sc3nnn(CC(=O)Nc4ccc(Cl)cc4)c(=O)c23)CO1 (centres undefined)
inactive: outcome [1] | outcome [2] | activity increase over 3SD of controls [3] -19.3% | activity over 3SD threshold [6] -36.4% | outcome [7]
active: activation over 3SD threshold [4] 4.5% | potentiation, less the hit threshold [5] 2.2%

CC1=C/C(=N\OS(=O)(=O)c2ccccc2)C=CC1=O
active: potentiation, less the hit threshold [5] 0.8%
inactive: outcome [1] | outcome [2] | activity increase over 3SD of controls [3] -13.5% | activation over 3SD threshold [4] -8.8% | activity over 3SD threshold [6] -51.4% | outcome [7] | outcome [13] | outcome [14] | outcome [15] | outcome [16]

Cc1ccc2nc(C)c3c(c2c1)N(c1ccccc1)CC3
inactive: outcome [2] | outcome [18] | outcome [19] | outcome [21] | outcome [22] | fluorescence ratio (Tl flux) [9] 0.419 | outcome [12]
active: Tl flux remaining, % of negative control (active compounds read low) [1] 27.5% | inhibition [17] 32% | membrane potential signal change [20] -212% | inhibition [8] 46% | inhibition [11] 83.7%

Cc1ccc(S(=O)(=O)N2CCN(C(=O)COC(=O)c3c(C)cc(C)cc3C)CC2)c(C)c1
active: potentiation, less the hit threshold [5] 14.7%
inactive: outcome [1] | outcome [2] | activity increase over 3SD of controls [3] -0.8% | activation over 3SD threshold [4] -20.8% | activity over 3SD threshold [6] -17.6% | outcome [7]

Cc1ccc(NC(=O)C2CC2c2ccccc2)cc1 (centres undefined)
active: activity increase over 3SD of controls [3] 58.6% | activation over 3SD threshold [4] 64.2% | potentiation, less the hit threshold [5] 26.2%
inactive: outcome [1] | outcome [2] | activity over 3SD threshold [6] -35.9% | outcome [7]

CCn1c(O)c(N=NC2=NC(=O)CS2)c2cc(C)ccc21
active: FluxOR signal as % of negative control (100 = no effect) [2] 160% | potentiation, less the hit threshold [5] 0.3% | activation [13] 244% | potentiation [14] 112% | potentiation [15] 310%
inactive: outcome [1] | activity increase over 3SD of controls [3] -1.5% | activation over 3SD threshold [4] -22.6% | activity over 3SD threshold [6] -27.4% | outcome [7] | outcome [16]

CCOC(=O)c1c(NC(=S)NC)sc2c1CCCC2
inactive: outcome [1] | activation over 3SD threshold [4] -17.4% | activity over 3SD threshold [6] -37.6% | outcome [7] | outcome [16]
active: FluxOR signal as % of negative control (100 = no effect) [2] 196% | activity increase over 3SD of controls [3] 6.2% | potentiation, less the hit threshold [5] 16.6% | activation [13] 318% | potentiation [14] 73% | potentiation [15] 289%

CCn1cc(CN2CCC(C(=O)Nc3cccc(-c4cccc(Cl)c4)c3)CC2)cn1
active: Tl flux remaining, % of negative control (active compounds read low) [1] 55%
inactive: outcome [2] | outcome [13] | outcome [14] | outcome [16]

Source: PubChem BioAssay
